# Source: PubChem BioAssay (Tox21)
# Results filed as inconclusive are left out. A call without a number means that no potency is given here. Calls of active or inactive are those of the source. Calls follow the shape of the full dose curve.
# Assay: p53 small molecule agonists, cell-based qHTS assay with human liver microsomes (AID 1963577);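 also: p53 response element beta-lactamase reporter cells with liver microsomes plus NADPH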
# Conditions: HCT-116 p53RE-bla with human liver microsomes, ratio, 16 h; series mostly up to 66 µM
# Text: National Center for Advancing Translational Sciences [NCATS]
# Division of Preclinical Innovation [DPI]
# U.S. Environmental Protection Agency [EPA]
# National Institutes of Environmental Health Sciences [NIEHS]
# National Toxicology Program [NTP]
# U.S. Food and Drug Administration [FDA]
# p53, a tumor suppressor protein, is activated following cellular insult, including DNA damage and other cellular stresses. The activation of p53 regulates cell fate by inducing DNA repair, cell cycle arrest, apoptosis, or cellular senescence. The activation of p53, therefore, is a good indicator of DNA damage and other cellular stresses. […] The activation of the reporter gene under culture conditions can be detected by fluorescence intensity.
# Tox21 Assay Protocol Summary:
# The p53RE-bla cells were dispensed at 4,000cells/3ul/well in 1536-well black-clear bottom plates. After the assay plates were incubated at 37 C, 5% CO2 incubator for 5 hours, 23 nL of compounds dissolved in DMSO, positive controls or DMSO only was transferred to the assay plate. Following compound addition, 3 uL of human liver microsomes (XenoTech, Kansas City, KS) at final concentration of 0.5 mg/mL and 1uL of Beta-Nicotinamide adenine dinucleotide 2-phosphate (NADPH) at final concentration of 0.5 mg/mL were transferred to the assay plate. The plates were incubated at 37 C for 16 hours. 1 uL of LiveBLAzer detection mixture was added to each well and the plates were incubated at room temperature in the dark for 2 h.
SMILES,Potency,activation
BrCC(Br)(Br)Br,inactive,
N#Cc1sc2c(=O)c3ccccc3c(=O)c=2sc1C#N,inactive,
COC(=O)COc1ccc(Cl)cc1Cl,inactive,
CCCCNC(=O)OCC#CI,inactive,
Nc1ccc(Cl)cc1C(=O)c1ccccc1F,inactive,
CCN(CC)CCOC(=O)C(C)(c1ccccc1)c1ccccc1,inactive,
CCCCNP(N)(N)=S,inactive,
COC1=CC(=O)O[C@@H](CCc2ccccc2)C1,inactive,
O=C1CCCCC1Cl (stereo not given),inactive,
N#CNC#N,inactive,
CC(C)(C)C(O)C(Oc1ccc(-c2ccccc2)cc1)n1cncn1 (stereo not given),inactive,
CC(=O)OC1(c2ccccc2)CCN(CCc2ccccc2)CC1,inactive,
CCOc1cccc(C2(N3CCN(c4ccccc4)CC3)CCC(C)CC2)c1 (stereo not given),inactive,
COc1cccc([C@@]2(O)CCCC[C@@H]2CN(C)C)c1,inactive,
O=C=Nc1ccc(Cl)cc1,inactive,
Cc1nnc2n1-c1sc(CCC(=O)N3CCOCC3)cc1C(c1ccccc1Cl)=NC2,inactive,
O=C(Cl)c1ccccc1F,inactive,
CC(C)(CCl)C(=O)Cl,inactive,
CN1CCC(O)(c2ccc(F)cc2)C(C(=O)c2ccc(F)cc2)C1 (stereo not given),inactive,
N#CSCc1ccccc1,inactive,

SMILES,Potency,activation
O=C(O)CCCCCCNC1c2ccccc2CCc2ccccc21,inactive,
Oc1ccc(C2(c3ccc(O)cc3)c3ccccc3-c3ccccc32)cc1,inactive,
CCOC(=O)C1(c2ccccc2)CCN(CCc2ccc(N)cc2)CC1,inactive,
Clc1cc(C(Cl)(Cl)Cl)cnc1Cl,inactive,
O=C(O)C(F)(F)C(F)(F)C(F)(F)C(F)(F)C(F)(F)F,inactive,
O=C1c2ccccc2C(=O)c2ccccc21,,1.15% [at 13.5 µM] (inactive)
COC(=O)C(C)Oc1ccc(Oc2ccc(Cl)cc2Cl)cc1 (stereo not given),inactive,
O=C(Nc1ccccc1)Nc1cnns1,inactive,
Cn1c(CCCC(=O)O)nc2cc(N(CCCl)CCCl)ccc21,inactive,
ClC(Cl)=C(c1ccc(Cl)cc1)c1ccccc1Cl,inactive,
ClC=C(Cl)Cl,inactive,
CN1[C@@H]2CC[C@H]1CC(O)C2 (stereo not given in full),inactive,
COC(=O)C(C)N(C(=O)c1ccco1)c1c(C)cccc1C (stereo not given),inactive,
CCC[CH2][Sn]([CH2]CCC)([O]C(C)=O)[O]C(C)=O,inactive,
c1cncc([C@@H]2CCCCN2)c1,inactive,
COc1cc(Cl)c(OC)cc1Cl,inactive,
N#Cc1cc(I)c(O)c(I)c1,inactive,
CCc1cccc(C)c1N(C(=O)CCl)[C@@H](C)COC,inactive,
CCCN1CCC[C@@H]2Cc3[nH]ncc3C[C@H]21,inactive,
CC(C)COP(=O)(OCC(C)C)OCC(C)C,inactive,
